Screening results as filed in PubChem.
A selection: hits, their analogues and other compounds. The true share with any hit is near 7.3%.
Tau ThT inhib – blocks human tau fibril formation measured by thioflavin T; P10636; recombinant tau K18 P301L, heparin-induced fibrillization, ThT fluorescence; Potency, µM (doses to about 57.4 µM), inactives show at the top dose activity, negative = inhibition, usual class: inhibitors; 2.1% of 270,000 active; AID 1460; also: nearly all actives have a fitted effect of over 55% in size
Target sequence (P10636 561-689 P618L limits assumed): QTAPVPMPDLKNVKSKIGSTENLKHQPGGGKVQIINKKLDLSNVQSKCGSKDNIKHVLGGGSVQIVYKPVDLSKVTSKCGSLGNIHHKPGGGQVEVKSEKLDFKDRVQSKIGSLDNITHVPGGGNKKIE
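Fibril formation assay: tau K18 P301L at 15 uM with trace Alexa 594 label, heparin inducer 20 uM, pH 7 sodium acetate buffer, 37 C for 6 hr; endpoint ThT signal.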
Gal4-VP16 FLuc – inhibits Gal4-VP16 luciferase reporter, ROR gamma counter-screen; AID 2546; 3.5% of 310,000 active; Potency, µM (top dose mostly 53.6 µM), for the others: top-dose activity, negative = inhibition, actives largely listed as inhibitors; Drosophila S2 Gal4-VP16 UAS-luciferase, luminescence, 20 h;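 also: Gal4-VP16 expression switched on by copper sulfate through the metallothionein promoter; nearly all actives have a fitted effect of over 50% in size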
Tau fluor counter – counter-screen for tau fibril formation inhibitors. tau K18 P301L Alexa594 fluorescence, heparin fibrillization. Potency, µM (top dose mostly 57.7 µM), without a hit: at the highest dose activity change, negative = decrease. 0.93% of 280,000 active. AID 1463; also: nearly all actives have a fitted effect of over 55% in size
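Human tau K18 P301L (15 uM unlabeled, 0.24 uM Alexa 594-labeled) in 100 mM sodium acetate pH 7 with 20 uM heparin, 6 hr at 37 C. ThT 30 uM added, 1 hr ambient; Alexa 594 FP and total fluorescence read at 555/632 nm.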
Tau fibril FP – blocks human tau fibril formation measured by polarization; P10636; K18 P301L tau heparin fibrillization, Alexa594 FP, 6 h; Potency, µM (doses to about 57.7 µM), inactives show at the top dose activity, negative = inhibition, usual class: inhibitors; 0.39% of 280,000 active; also: nearly all actives have a fitted effect of over 55% in size
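Steps: dispense K18 P301L tau (15 uM plus 0.24 uM Alexa 594 tracer, final) in pH 7 sodium acetate; add compound; add heparin (20 uM final); incubate 6 hr, 37 C; add ThT (30 uM final); after 1 hr ambient, read FP.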
RORgamma inh – inhibitors of mouse ROR gamma transcriptional activity. Potency, µM (highest dose often 53.6 µM), without a hit: top-dose activity change, negative = inhibition, actives largely listed as inhibitors. 5.4% of 310,000 active. Drosophila S2 Gal4-RORgamma UAS-luciferase reporter, 20 h; also: nearly all actives have a fitted effect of over 60% in size
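Compounds are pin-transferred onto Drosophila Schneider cells expressing a copper-inducible Gal4–ROR gamma transactivation domain fusion. After 1 hr, copper sulfate is added to 700 uM final; luciferase is read 20 hr later.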
* hit, by the source's call; u = inconclusive; x = no result shown; [ ] = another dose, or the depositor's remark. Calls follow the shape of the dose curve; as a rule, active = well fitted curve in the direction sought with a large enough effect; inconclusive = small, poorly fitted or top-dose-only effect, or another doubt; inactive = no such curve, though single readings can be large; an effect the other way counts as inactive or inconclusive. % is scaled to controls: 0 for no effect and ±100 for the full control effect; potency is read from the fitted curve at half-maximal effect.

SMILES	Tau ThT inhib	Gal4-VP16 FLuc	Tau fluor counter	Tau fibril FP	RORgamma inh
O=C(Nc1cccc(NC(=O)c2ccco2)c1)c1cccc(Br)c1	x	-1%	x	x	19%
O=S(=O)(c1ccc2c(c1)C(=NO)c1cc(S(=O)(=O)N3CCCCC3)ccc1-2)N1CCCCC1	-8%	3.2µM*	-25%	u	3.5µM*
Brc1cccc(-c2nnc(SCc3nc4ccccc4[nH]3)o2)c1	u	-17%	u	-11%	11µM*
CCOC(=O)c1cccc(NC(=O)CC(c2ccc(F)cc2)N2Cc3ccccc3C2=O)c1 (configuration not stated)	16%	x	-21%	u	x
CC(=O)Nc1ccc(-c2csc(Nc3ncccn3)n2)cc1	-17%	27%	-26%	5%	3%
CS(=O)(=O)c1sc(C#N)c2c1C(=O)CC(c1ccccc1)C2 (configuration not stated)	-2%	4.5µM*	0%	4%	4.5µM*
CCOC(=O)c1cccc(NS(=O)(=O)c2ccc3[nH]c4c(c3c2)CCCC4)c1	-1%	x	10µM*[quencher]	-2%	x
Cc1ccc(NC(=O)C2CCN(c3nc4ccccc4nc3C(F)(F)F)CC2)cc1F	6%	x	-20%	u	x
Cc1cc2ncc(-c3ncc(C(F)(F)F)cc3Cl)cn2n1	-20%	10µM*	-14%	13%	7.9µM*
CCc1ccc(CNC(=O)c2ccc(CSc3nc4ccncc4n3Cc3ccccc3)cc2)cc1	-8%	x	u	-6%	x
COc1ccccc1C(=O)Nc1nnc(-c2ccc3c(c2)CCCC3)o1	u	4µM*	-12%	-7%	0%
CCCCNC(=O)COC(=O)c1cc2c(C)nn(-c3ccccc3)c2s1	-6%	2%	-5%	-9%	1%
CCOC(=O)N1CCN(C(=S)Nc2ccc(C)c(C)c2)CC1	-8%	-4%	-10%	4%	u
COc1ccc(C(=O)NNC2=Nc3cccc4cccc2c34)cc1	u	u	u	7%	0.56µM*
COc1ccc2nc3ccccc3nc2c1N	10µM*	16µM*	u	u	u
COc1ccc(Cn2ccc3nc(C)c(C(=O)N4CCN(c5ccccc5F)CC4)cc3c2=O)cc1	-15%	x	-12%	-1%	x
COc1ccc(-n2c(=O)c3ccc(C(=O)NCc4ccc(C)cc4)cc3n(Cc3cccc(Cl)c3)c2=O)cc1	1%	x	-7%	-15%	x
O=C(NCC(=O)N(c1ccc(F)cc1)C(C(=O)NC1CCCC1)c1ccncc1)c1ccco1 (configuration not stated)	x	3%	x	x	7%
Cc1cc(C)c2cc(C#N)c(SCC(=O)NCc3ccco3)nc2c1	u	u	-1%	u	13µM*
c1ccc(CNc2ncnc3ccc(-c4cccnc4)cc23)cc1	x	-6%	x	x	u
CCCc1ccc(Oc2cn[nH]c2-c2ccc(O)cc2O)cc1	u	-27%	6.3µM*[quencher]	u	16µM*
C=CCn1c(C(C)C)nc2ccccc21	-12%	-5%[10 µM]	-10%	-1%	11µM*
CC(C)Oc1ccc(C(=O)Nc2ccc3oc(-c4ccncc4)nc3c2)cc1	-19%	x	-1%	2%	x
CC(Oc1ccc(Br)cc1Br)C(=O)Nc1cccnc1Cl (configuration not stated)	x	3%	x	x	-2%
CC(C)OC(=O)c1c(NC(=O)c2cccc(C(F)(F)F)c2)sc2c1CCCC2	-3%	x	-11%	-4%	x
SMILES	Tau ThT inhib	Gal4-VP16 FLuc	Tau fluor counter	Tau fibril FP	RORgamma inh
NC(=O)c1ccccc1NC(=O)C1CCCO1 (configuration not stated)	x	-6%	x	x	-3%
COCCCN(C(=S)Nc1cc(Cl)cc(Cl)c1)C(C)c1ccccn1 (configuration not stated)	u	u	-29%	-6%	7.1µM*
COc1ccc(C2/C=C\CN(C(=O)c3ccc(C)cc3)C(C)C(=O)N2Cc2ccc(F)cc2)cc1 (configuration not stated)	x	-18%	x	x	28%
COc1ccc(N2CCN(C(CNS(=O)(=O)c3c(C)cc(C)cc3C)c3ccco3)CC2)cc1 (configuration not stated)	u	x	u	11%	x
CSc1ccccc1C(=O)NC1CCCCC1	-1%	4%	-8%	-6%	35%
CC[C@H](C)[C@@H](CNC)NC[C@@H](Cc1ccc(O)cc1)NCC(C)(C)C	x	-1%	x	x	-9%
Cc1cccc(-c2noc(-c3cc(C(C)C)[nH]n3)n2)c1	u	x	u	-1%	x
CC1CCN(C(=S)NC(=O)C2CCCCC2)CC1	-15%	u	-8%	-8%	13µM*
CC1(C)Cc2[nH]c(=S)c(C#N)cc2CO1	-14%	u	5%	-4%	20µM*
